The values below come from PubChem BioAssay (NCATS).

Inconclusive results are not listed. Entries that show only a call come without a potency. A number with no mark means an inactive call. Calls of active or inactive are those of the source. Calls follow the shape of the full dose curve; tested in HEK293 reporter line.

This test in a line: qHTS for Inhibitors of the Functional Ribonucleoprotein Complex (vRNP) of Lassa (LASV) Arenavirus: LASV Primary Screen - GLuc reporter signal (AID 1347082). Also: nearly all actives have a fitted effect of over 60% in size. To be noted: LASV minigenome vRNP, Gaussia luciferase reporter; series mostly up to 57.5 µM; activity change, negative = inhibition: at the top concentration. (In general: qHTS replaces the single test concentration by a dilution series.)
As to `NC(=O)N/N=C/c1ccc([N+](=O)[O-])o1`, the “activity change, negative = inhibition” value was -0.242%.

As for `CN1CCN(CCCN2c3ccccc3Sc3ccc(C(F)(F)F)cc32)CC1`, the Potency entry is “inactive”.

`CC1Cc2ccccc2N1NC(=O)c1ccc(Cl)c(S(N)(=O)=O)c1` (configuration not stated): the Potency result is “inactive”.

As to `CNCCCC1c2ccccc2C=Cc2ccccc21`, the Potency result was “inactive”.

For the molecule `CN1CCN(C2=Nc3cc(Cl)ccc3Nc3ccccc32)CC1`, the Potency entry was “inactive”.

In the case of `Nc1nc2c(ncn2COC(CO)CO)c(=O)[nH]1`, the “activity change, negative = inhibition” value was 0.509%.

Turning to `C[C@H]1O[C@H](O[C@H]2[C@H](O)[C@@H](O)[C@@H](O[C@H]3[C@H](O)[C@@H](O)[C@H](O)O[C@@H]3CO)O[C@@H]2CO)[C@H](O)[C@@H](O)[C@@H]1N[C@H]1C=C(CO)[C@@H](O)[C@H](O)[C@H]1O`, the “activity change, negative = inhibition” value is 0.207%.

Take `CC1=NS(=O)(=O)c2cc(Cl)ccc2N1`: the Potency entry was “inactive”.

Take `CC/C=C(\C(=O)N[C@@H]1C(=O)N2C(C(=O)OCOC(=O)C(C)(C)C)=C(COC(N)=O)CS[C@H]12)c1csc(N)n1`: the Potency result is “inactive”.

For `Cn1cnc2c(F)c(Nc3ccc(Br)cc3Cl)c(C(=O)NOCCO)cc21`, the “activity change, negative = inhibition” value was -0.713%.

Turning to `Nc1[nH]c(=O)ncc1F`, the Potency result was “inactive”.

On to `O=C1CCc2ccc(OCCCCN3CCN(c4cccc(Cl)c4Cl)CC3)cc2N1`, for which the Potency entry is “inactive”.

For the molecule `CC(C)c1nc(CN(C)C(=O)N[C@H](C(=O)N[C@@H](Cc2ccccc2)C[C@H](O)[C@H](Cc2ccccc2)NC(=O)OCc2cncs2)C(C)C)cs1`, the Potency entry was “inactive”.

Take `CCCCNC(=O)NS(=O)(=O)c1ccc(C)cc1`: the Potency result is “inactive”.

Turning to `OCCOCCN1CCN(C(c2ccccc2)c2ccc(Cl)cc2)CC1` (configuration not stated), the “activity change, negative = inhibition” value is -15.8%.

Turning to `Cc1ccc(O)c([C@H](CCN(C(C)C)C(C)C)c2ccccc2)c1`, the “activity change, negative = inhibition” value was 10.5%.

For `COC(=O)C1=C(C)NC(C)=C(C(=O)OCC(C)C)C1c1ccccc1[N+](=O)[O-]` (configuration not stated), the “activity change, negative = inhibition” value was -29%.

With `CNCC[C@@H](Oc1ccccc1C)c1ccccc1`, the “activity change, negative = inhibition” value was 4.1%.

Regarding `CC(C)(C(=O)O)c1ccc(C(O)CCCN2CCC(C(O)(c3ccccc3)c3ccccc3)CC2)cc1` (configuration not stated), the Potency entry was “inactive”.

Regarding `CC(CN1c2ccccc2Sc2ccccc21)N(C)C` (configuration not stated), the Potency entry was “inactive”.

For the molecule `Cc1cccc(C)c1OCC(C)N` (configuration not stated), the Potency entry is “inactive”.

Regarding `COC(=O)Nc1nc2ccc(C(=O)c3cccs3)cc2[nH]1`, the “activity change, negative = inhibition” value was -58.8%.

For the molecule `Cc1ccc(-n2[nH]c(C)c(N=Nc3cccc(-c4cccc(C(=O)O)c4)c3O)c2=O)cc1C`, the “activity change, negative = inhibition” value was -0.687%.

As to `CC(CN(C)C)CN1c2ccccc2CCc2ccccc21` (configuration not stated), the Potency result is “inactive”.

On to `Cc1onc(-c2ccccc2Cl)c1C(=O)N[C@@H]1C(=O)N2[C@@H]1SC(C)(C)[C@@H]2C(=O)O`, for which the Potency entry was “inactive”.

As to `CN1CCC(=C2c3ccccc3C=Cc3ccccc32)CC1`, the Potency entry was “inactive”.

On to `COC(=O)Nc1nc2ccc(C(=O)c3ccccc3)cc2[nH]1`, for which the “activity change, negative = inhibition” value is -7.23%.

In the case of `COc1ccc(-c2cc(=S)ss2)cc1`, the “activity change, negative = inhibition” value was -11.3%.

Take `Nc1cc(-c2ccncc2)c[nH]c1=O`: the “activity change, negative = inhibition” value was 1.76%.

With `COc1ccc(OC)c(C(O)CNC(=O)CN)c1` (configuration not stated), the “activity change, negative = inhibition” value was -0.516%.

Regarding `CC[N+](C)(C)c1cccc(O)c1`, the Potency entry is “inactive”.

Take `CCC(=O)C(CC(C)N(C)C)(c1ccccc1)c1ccccc1` (configuration not stated): the “activity change, negative = inhibition” value is -20% [at 115 µM].

For `COc1cc2nc(N3CCN(C(=O)C4COc5ccccc5O4)CC3)nc(N)c2cc1OC` (configuration not stated), the Potency entry was “inactive”.

Consider `C#Cc1cccc(Nc2ncnc3cc(OCCOC)c(OCCOC)cc23)c1`, for which the “activity change, negative = inhibition” value is -38.7%.

In the case of `CN(C)CCOC(c1ccc(Cl)cc1)c1ccccn1` (configuration not stated), the “activity change, negative = inhibition” value is -0.497%.

In the case of `CC(C)OC(=O)C(C)(C)Oc1ccc(C(=O)c2ccc(Cl)cc2)cc1`, the Potency result is “inactive”.

`C[C@@H](c1ncncc1F)C(O)(Cn1cncn1)c1ccc(F)cc1F` (some centres not stated): the “activity change, negative = inhibition” value was 5.76%.
